# Screening results deposited in PubChem BioAssay by National Center for Advancing Translational Sciences (NCATS).
# VACV Venus inh: inhibitors of vaccinia virus (Venus reporter) | Vaccinia virus Venus reporter expression, fluorescence | Potency, µM (doses to about 36.5 µM), inactives show top-dose activity change, negative = inhibition, actives largely listed as inhibitors | 0.46% of 330,000 active | AID 720580; calls by dose curve; tested in A549 cells; note: nearly all actives have a fitted effect of over 30% in size
# VACV mCherry inh: vaccinia inhibition (mCherry reporter). Vaccinia virus mCherry reporter infection, fluorescence. Potency, µM (series often up to 36.5 µM), for the others: top-dose activity change, negative = inhibition, usual class: inhibitors. 0.63% of 310,000 active; calls by dose curve; tested in A549 cells; note: nearly all actives have a fitted effect of over 35% in size
# Lassa entry inh: Lassa virus entry inhibition; AID 540256; Lassa virus pseudotype entry inhibition, cell reporter; 1.2% of 300,000 active; Potency, µM (series often up to 37.9 µM), inactives show top-dose activity change, negative = inhibition, most hits filed as inhibitors; calls by dose curve; tested in HEK293 cells; note: nearly all actives have a fitted effect of over 50% in size
# Marburg entry inh: Marburg virus entry inhibition | 1.8% of 300,000 active | Marburg virus pseudotyped entry inhibition, cell reporter | Potency, µM (highest dose often 37.8 µM), for the others: at the highest dose activity change, negative = inhibition, most hits filed as inhibitors | AID 540276; calls by dose curve; tested in HEK293 cells
# The depositor's hits bear a star; i = inactive; ? = inconclusive; nt = not tested or not shown; ! = a repeat was not active; [ ] = another dose, or the depositor's remark. Rows were chosen to be rich in hits. Some 2.5% of all compounds tested hit in one or more screens of this group. % is set by controls: 0 for no effect and ±100 for the full control effect; potency is the fitted concentration of half-maximal effect.
SMILES,VACV Venus inh,VACV mCherry inh,Lassa entry inh,Marburg entry inh
Cc1ccc(C23CC4CC(CC(C(=O)N5CCN(C)CC5)(C4)C2)C3)cc1,nt,nt,nt,-1%
O=C(NCC1(N2CCOCC2)CCCC1)c1cnn(-c2nccc(-c3ccco3)n2)c1C1CC1,0%,-7%,nt,nt
O=C(OCn1ncc(Cl)c(Cl)c1=O)c1ccccc1Cl,nt,nt,6.5µM*,4.6µM*
O=C(O)c1ccc(NC2=C/C(=N/S(=O)(=O)c3cccs3)c3ccccc3C2=O)cc1,8%,-6%,nt,nt
CCn1c(-c2ccccc2F)nc2cc(NC(C)=O)cc(C(=O)N3CCC[C@H]3C(=O)OC)c21,0%,i,nt,nt
CN(C)c1nc(NCc2ccccc2)nc(SCC(=O)Nc2ccc(Cl)c(Cl)c2)n1,nt,nt,-21%,12µM*
S=C(NCCCc1cnc[nH]1)NCCCN(Cc1ccc(Cl)cc1)c1cc(-c2ccccc2)ccn1,-23%,-7%,nt,nt
Brc1ccc(Oc2ccc(Br)cc2Br)c(Br)c1,-4%,i,nt,-3%
Fc1ccc(N2CCN(C(c3cccs3)c3nnnn3CCc3ccccc3)CC2)cc1 (stereo not given),-2%,-10%,11µM*,13µM*
COc1cc2nc(N3CCN(c4cc(C)ccc4C)CC3)nc(N)c2cc1OC,10µM*,?,?,4.5µM*
CN1CCN(S(=O)(=O)c2cccc(C(=O)Nc3sc4c(c3-c3nc5ccccc5[nH]3)CCCC4)c2)CC1,-15%,-10%,1%,16µM*
CN1CCc2c(n(CC(O)CNCc3ccccc3)c3ccccc23)C1=O (stereo not given),-11%,i,nt,nt
COc1cc(NC(=O)C2=C(C)OCCS2)c(Cl)cc1C(=O)NCCN(C)C,-21%,-3%,-39%[46.1 µM],10µM*
NC1=NC(=Nc2ccccc2)c2ccccc21,?,?,13µM*,?
Cc1c(C(=O)NCCN2CCC(c3ccccc3)CC2)cnn1-c1nccc(-c2cccs2)n1,-27%,?,nt,nt
COc1ccc(NC(=O)c2ccc(CN3CCN(c4ccccc4)CC3)cc2)cc1,-21%,nt,?,?
S=C(Nc1ccccc1Cl)N1CCCC(c2ccccc2)=N1,-12%,?,-14%,-23%[46.1 µM]
C=CC[C@@H]1C=CC(ON=CC[C@@H]2C=C[C@@H](OC(C)=O)[C@@H](COC(C)=O)O2)[C@H](CO)O1 (stereo not given in full),nt,nt,nt,4%[14.2 µM]
COc1cc2c(cc1OC)C13CCN4CC5CCOC6CC(=O)N2C1C6C5CC43 (stereo not given),-21%,-15%,-2%[46.1 µM],0%[46.1 µM]
COc1cc(/C=N/NC(=S)Nc2cccc(C(=O)O)c2)ccc1O,-5%,i,?,?
Cc1ccc(CNC(=O)C2CCC(CNc3nc(=S)[nH]c4ccccc34)CC2)cc1 (stereo not given),-10%,-14%,-14%,3.5µM*
CC(C)=CCC/C(C)=C/CO/N=C1\C[C@@H](O)[C@@H](O)[C@@H]2[C@@H]3C(=O)N(Cc4ccc5c(c4)OCO5)C(=O)[C@@H]3CC[C@H]12,nt,nt,nt,-44%[14.2 µM]
CCc1nnc(N/N=C/c2c(Cl)cccc2Cl)n1N,-9%,-17%,-18%[14.3 µM],-1%
CCOC(=O)c1c2c(n(C3CCCCC3)c1CN(C)C)CC(Br)=C(OC)C2,nt,nt,nt,10µM*
COc1cc(Cl)c(C)cc1N1C(=O)[C@@H]2C[C@H]1CN2Cc1ccccn1,-2%,-8%,nt,nt
SMILES,VACV Venus inh,VACV mCherry inh,Lassa entry inh,Marburg entry inh
COC(=O)c1cc(C(=O)OC)cc(N2C(=O)CC(NNC(=O)c3ccc(C)cc3)C2=O)c1 (stereo not given),-8%,i,0.79µM*,?
Cc1cc2nnc(SCC(=O)Nc3cc(S(=O)(=O)N4CCOCC4)ccc3Cl)n2c2ccccc12,?,?,14%,7.9µM*
O=C(c1cccc(Cl)c1)N1CCC(=O)N(C(COCc2cccc(Cl)c2)Cc2ccccc2)CC1 (stereo not given),-28%,0%,15µM*,-17%
Clc1cnc(Oc2ccc(Oc3ncc(Cl)cc3Cl)cc2)c(Cl)c1,-4%,-8%,?,1µM*!
COc1ccc([C@H]2C[C@H](c3ccc(C)cc3)Nc3nc(N)nn32)cc1,nt,nt,nt,7%
CCOC(=O)c1c(NC(=O)/C=C\C(=O)O)sc(C)c1-c1ccccc1,-10%,-4%,-13%,-23%[46.1 µM]
Cc1ccc(-c2nnc(SCc3ccccc3F)o2)cc1,nt,nt,?,16µM*
CC1=C(C(=O)OCc2ccccc2)C(/C=C/c2ccccc2)NC(=S)N1 (stereo not given),?,-21%,13µM*,?
CCOC(=O)C1=CCN(S(=O)(=O)c2ccc(F)cc2)C1c1ccc(C)cc1 (stereo not given),-4%,i,nt,nt
CCCSc1nc2c(cnn2-c2ccc(C)cc2)c(=O)[nH]1,28µM*,?,3%,3%
CCOC(=O)N1CCN(Cc2ccc3c(c2)CN(C(=O)c2ccc(C#CC(C)(C)O)o2)CCO3)CC1,-19%,-27%,nt,nt
Cc1csc(SCC(=O)N2CCOc3ccc(C(O)C4CCCCC4)cc3C2)n1 (stereo not given),-11%,-5%,nt,nt
COc1ccc(CN2CCC3(CCC(CNC(=O)c4ccco4)O3)CC2)c(OC)c1C (stereo not given),-16%,-3%,nt,nt
Cc1cnc(NC(=O)COc2ccccc2Cl)s1,nt,nt,1.8µM*,2.3µM*
COc1ccc(C(=O)NCCc2nnc3n2CCN(CC2CC=CCC2)CC3)cc1 (stereo not given),-8%,-22%,nt,nt
CCOC(=O)C[C@@H](C#N)c1cn(C)c2ccccc12,nt,nt,nt,-18%
O=C(COc1ccccc1C(=O)Nc1ccccc1)NCCCCc1ccccc1,-13%,-1%,nt,nt
CCOC(=O)C1=C(C)C(c2cccc(Oc3ccccc3)c2)NC(=S)N1 (stereo not given),-10%,-11%,8.9µM*,?
CNc1nc(NCc2ccccc2)c2ccccc2n1,-22%,-4%,?,4µM*
C=C1C=C(C(F)F)n2ncc(C(=O)N3CCN(c4ccccc4)CC3)c2N1,-25%,?,nt,nt
CCC1CCCCN1c1ccc([N+](=O)[O-])cc1/C=N/NC(=O)Cn1c2ccccc2c(=O)c2ccccc21 (stereo not given),-15%,-16%,-4%,0.89µM*
COC(=O)[C@@H]1[C@@H](c2ccccc2)[C@H]2C(=O)c3c(OC)cc(OC)cc3O[C@@]12c1ccc(OC)cc1,nt,nt,nt,3%[14.2 µM]
COc1ccc2sc(-c3ccc(S(C)(=O)=O)cc3)c(C#CCO)c2c1,?,10µM*,nt,nt
Cc1nc2n(c(=O)c1CCN1CCC(c3noc4cc(F)ccc34)CC1)CCC[C@H]2O,-8%,-7%,nt,nt
COc1ccc(C2=C(CN(C)C)C(c3ccccc3)c3ccccc3O2)cc1 (stereo not given),?,nt,13µM*,?
COC(=O)[C@]1(C)CC[C@@]2(C)CC[C@@]3(C)C4=CCc5c(cc(O)c(O)c5C)[C@]4(C)CC[C@@]3(C)C2C1 (stereo not given in full),2%,20%,nt,nt
Nc1nnnn1/N=C/C(Br)=C/c1ccccc1,?,?,?,5µM*
CCCCCCCCCCCCCCCC[n+]1ccc(/C=N/O)cc1,10µM*,11µM*,6.5µM*,4.5µM*
CC(C)(C)C(=O)/C(=C/c1ccncc1)n1cncn1,nt,nt,10µM*,4.1µM*
CCOC(=O)Cn1nnnc1C(C(C)C)N(Cc1cc2c(C)cc(C)cc2[nH]c1=O)C1CCCC1 (stereo not given),-16%,nt,?,8.9µM*
